# Data from ChEMBL document CHEMBL3988442, “University of Dundee, Small-Polar-MMV Screening Library” (2021).
# The campaign covered roughly 48,000 compounds. About 13,000 (27%) showed an effect of 50% or more. Some of the results follow.
# Test system: Wolbachia pipientis
# Test: Anti-Wolbachia Cell-Based Screen
# Assay type: functional
# Parameters: scale not given: in the data most compounds retested in dose-response had high values
# Settings: 5 µM
row,Compound,Percent Effect [%]
1,Cc1nc(N(C)Cc2cccc(O)c2)nc2cc(S(C)(=O)=O)ccc12,-16.37
2,Cc1c(C(C)NC2CCOCC2)cnn1-c1ccc(F)cc1F (stereo not given),-3.497
3,COc1ccc(-c2cccc(-c3ccn(CC4COCCO4)n3)c2)nn1 (stereo not given),-12.89
4,CCc1nc(C2CCCN2CC(=O)Nc2c(C)n[nH]c2C)no1 (stereo not given),6.679
5,Cl.NC(=O)COc1ccc(CNCc2ccc(F)cc2F)cc1,-6.385
6,Cc1csc(C(Cc2ccsc2)NC(=O)c2cc(=O)n(C)c(=O)n2C)n1 (stereo not given),142.4
7,O=C(C[S+]([O-])Cc1c(F)cccc1Cl)N1CCc2sccc2C1 (stereo not given),13.7
8,CCOc1ccc(CC(CNC(=O)c2occc2C)C(N)=O)cc1 (stereo not given),-2.596
9,Cc1cnc(N2CCCC3(COCCN(c4nccs4)C3)C2)nc1 (stereo not given),-8.565
10,CCS(=O)(=O)N1CC[C@@H]2[C@H](CC1)N(Cc1cccnc1)CCS2(=O)=O.O=C(O)C(F)(F)F.O=C(O)C(F)(F)F,110.8
11,Cn1ccnc1CN1CCC2(CC1)Cc1ccccc1CNC2=O.O=C(O)C(F)(F)F,103.5
12,CC(C)N1CC(C(=O)N2CCN(CCn3cccc3)CC2)CC1=O (stereo not given),11.86
13,O=C(O)C(F)(F)F.O=C(c1ccoc1)N1C[C@@H]2[C@@H](C1)OCC(=O)N2Cc1cccnc1,-4.595
14,NC(=O)COc1cccc(C(=O)Nc2cnc3n2CCCC3)c1,11.29
15,COc1cccc(CN(C)C(C)c2ccco2)c1OCCn1ccnc1 (stereo not given),-0.9941
16,CCOCC1CN(c2ncc(F)cn2)Cc2cn(CC)nc21 (stereo not given),-1.494
17,CCCC(=O)N(CC)C(c1cccnc1)c1ccc2c(c1)CCO2 (stereo not given),-14.24
18,Cc1ccc(CN2CCC3(CC2)C(=O)N(CC(C)C)CCN3C)s1.O=C(O)C(F)(F)F.O=C(O)C(F)(F)F,102.6
19,CC(C)S(=O)(=O)N1CCOC(CCc2ccccc2)C1 (stereo not given),-8.11
20,CCn1cnnc1CNC(=O)N(C)Cc1ccc(Cl)cc1Cl,-3.326
21,CSc1ccc(NCC(=O)NCC(=O)N2CCCC2)cc1F,-3.658
22,CN(Cc1ccncc1)c1cncc(Br)c1,97.92

row,Compound,Percent Effect [%]
1,O=C1C(Nc2ncccn2)CCN1c1ccccc1OC(F)F (stereo not given),-3.338
2,Cc1nc(-c2ccsc2)sc1C(=O)N1CCn2c(C)nnc2C1,-8.635
3,O=S(=O)(NCCn1ccc(-c2cccs2)n1)C1CC1,1.599
4,CC1CCN(CC(O)CNc2ccc(Cl)cn2)CC1 (stereo not given),15.58
5,Cc1ccc(C(CNCc2ccncc2)N2CCOCC2)s1 (stereo not given),-8.996
6,COCCCC(=O)Nc1cccnc1N1CCCCC1,0.2962
7,O=C(C1CC(F)(F)C1)N1CC[C@H]2OCC[C@@]2(COCC2CC2)C1,-8.729
8,Cc1cc(NC(=O)NCCc2cccnc2)n(C)n1,-22.8
9,COc1cccc(N2CCN(C(=O)C(O)CC(C)C)CC2=O)c1 (stereo not given),12.91
10,COc1ccc(C2CCCN2c2nnc(C)s2)c(OC)c1 (stereo not given),6.611
11,Cc1nnn2c1COCC(CNC(=O)c1cnoc1C)C2 (stereo not given),-0.1551
12,Cc1ccc(-c2nc(CNS(=O)(=O)N(C)C)[nH]c2-c2ccccn2)cc1,19.45
13,OCC1(Cc2ccc(F)cc2F)CCCN(Cc2ccncc2)C1 (stereo not given),-2.33
14,O=C(CSC1=NS(=O)(=O)c2cc(F)ccc2N1)c1ccccc1,100.3
15,COc1ccccc1Oc1ncccc1CNC(=O)CN1CCCC1=O,-22.72
16,O=C(c1ccnc(N2CCOC(c3ccc(Cl)cc3)C2)c1)N1CCCC1 (stereo not given),5.063
17,O=C(Nc1cccs1)N1CC(c2nc(C3CC3)no2)C1,10.74
18,CC1CCCN(CCNC(=O)c2ccn(-c3cccc(F)c3)n2)C1 (stereo not given),71.46
19,Cc1nc(C)n(CC2CCCCN2CC(=O)NC2CCOCC2)n1 (stereo not given),-3.575
20,CC(C)NC(=O)CN(C)CC(=O)/N=c1/cc[nH]n1C(C)C1CC1 (stereo not given),-11.27
21,CCN(Cc1ccoc1)C(=O)NC1CCN(CC2CCCC2)CC1,-1.692
22,CC(CNC(=O)c1cc(Cn2cnc3ccccc32)[nH]n1)N1CCCC1 (stereo not given),2.077

row,Compound,Percent Effect [%]
1,CCc1nnc2n1CCN(C(=O)CN(CC)CC)C2,97.7
2,Cc1csc(C(=O)N2CC[C@H](Oc3cccnc3C)[C@@H](O)CC2)c1,110.7
3,CN(Cc1cccc(F)c1)C(=O)CN1CCCC(Cn2cncn2)C1 (stereo not given),16.73
4,C=C(C)CNc1ccc(C(=O)N(CC)Cc2nccn2C)cn1,-22.79
5,CN1CCCCC[C@@H]2[C@@H]1[C@H](c1ccccc1)CN2C(=O)c1ccccn1,114.6
6,CCSCCC(C)N(C)C(=O)c1ccc(C)o1 (stereo not given),3.019
7,Cc1cc(-c2cnn(CCNC(=O)c3cc[nH]n3)c2C2CC2)on1,115.4
8,COc1ccccc1-c1ncc(CN2CCCC[C@H](N(C)C)C2)s1,-5.387
9,CCNC(=O)c1cnc(Sc2nccn2C)c(Cl)c1,-8.333
10,Cc1nc2cc(O)nn2c(C)c1CCC(=O)NCCc1nccn1C,84.09
11,Cc1cc(C)n2c(CCCNS(=O)(=O)c3ccc(F)cc3)nnc2n1,115.4
12,CN(Cc1nc(Cc2cccc(C(F)(F)F)c2)no1)C(C1CC1)C1CC1,104.1
13,CC(C)c1nccn1-c1cccc(C2CCCN2S(=O)(=O)N(C)C)n1 (stereo not given),-5.176
14,CCSc1ncc(CN(Cc2cnn(C)c2)CC(C)C)cn1,-10.44
15,Cc1cnc(N2CCOC3(CCCN(c4ncccn4)C3)C2)nc1 (stereo not given),-13.37
16,O=c1n(CCSCc2ccccc2F)nc2ccccn12,16.6
17,Cn1c(CO)cnc1SC(C(N)=O)c1ccccc1 (stereo not given),-6.292
18,Cc1cc(CCCC(=O)NC2CCN(C)C2=O)c(C)s1 (stereo not given),-2.482
19,CNC(=O)c1cccnc1NCc1ccc(Cn2cccn2)cc1,-20.21
20,CS(=O)(=O)NCCCN1CCCC1c1ccccc1 (stereo not given),-6.695
21,O=C(Nc1ccc(OCc2cccc(F)c2)c(F)c1)C1COCCO1 (stereo not given),-24.38
22,CCc1nc(C2CCCN(C(=O)c3cccc4cn[nH]c34)C2)no1 (stereo not given),-7.145

row,Compound,Percent Effect [%]
1,Cc1cnn(CCNC(C)c2nnc(-c3cccc(Cl)c3)o2)c1 (stereo not given),-21.78
2,Cc1ccc(N(C)[C@@H]2CC[C@@H]3CN(C(=O)Cc4cccs4)C[C@@H]32)nn1,112.9
3,Cc1ccc(C(=O)NCC(C)Cn2ccnc2C)c(=O)[nH]1 (stereo not given),-21.01
4,Cc1noc(C)c1CC(=O)N1CCC(c2ccn3nccc3n2)CC1,116.9
5,CCc1nc(C2CCCN2CC(=O)Nc2c(C)nn(C)c2C)no1 (stereo not given),-9.932
6,CCCc1cc(C(=O)N2Cc3cnc(C(C)(C)C)nc3C2)ccn1,-16.23
7,CN1CCN(S(C)(=O)=O)c2cc(F)ccc21,-2.725
8,O=C(CN1CCCC1)N1CCCC1c1nc(O)cc(-c2ccccn2)n1 (stereo not given),91.97
9,CN(C)CCO[C@@H]1CC[C@H]2[C@H]1OCCN2C(=O)CCc1ccccc1.O=C(O)C(F)(F)F,-7.187
10,CCCN1CCCN(CCCOc2cccc(C#N)c2)CC1,7.264
11,Cc1cc(F)ccc1-c1ccccc1CC1CNCCNC1=O.Cl (stereo not given),140
12,CN(C)C(=O)C1CN(Cc2cccs2)CCN(S(C)(=O)=O)C1 (stereo not given),110.5
13,COCC(=O)Nc1cnc(N2CCCC2)nc1,-4.633
14,Cn1cccc1C(=O)N1CC[C@@H]2[C@@H]1CC(=O)N2CC1CCOCC1,-5.807
15,C=C(C)CN(CC)S(=O)(=O)c1ccccc1C#N,-2.977
16,O=C1CCCN1Cc1ncn2c1CN(S(=O)(=O)c1cccs1)CCC2,-2.152
17,c1ccc(-c2cc(CN3CCCC(Cn4cncn4)C3)on2)cc1 (stereo not given),156.9
18,CC(C)CC(=O)N(C)Cc1nc(C(F)(F)F)cs1,105.6
19,CN(CC1(C)COC1)C(=O)c1cc(-c2cnn(C)c2)nc2ccccc12,150.1
20,O=c1cc(-c2ccc(F)cc2)nc2n1CCCCC2,114
21,Cc1cccc(C(C)(C)NC(=O)CCS(C)(=O)=O)c1,2.509
22,NC(=O)C1CN(C(=O)Nc2cc(Cl)cc(Cl)c2)CCO1 (stereo not given),-5.843

row,Compound,Percent Effect [%]
1,Cc1ccc(CN2CCc3ncnc(OC(C)C)c3CC2)s1.O=C(O)C(F)(F)F,-2.547
2,CC(C)Cc1noc(CN2CCN(C(=O)c3cccs3)CC2)n1,-25.07
3,Cc1cccn2c(=O)cc(CN3CCCC3Cn3cncn3)nc12 (stereo not given),14.6
4,COc1ccc(C2=CNC(C(F)(F)F)=CC2N)cc1 (stereo not given),99.44
5,COc1cccc(CCC2CCCN(C(=O)C3=NN(C)C(=O)CC3)C2)c1 (stereo not given),3.443
6,Cc1nc(CN2CCN(C(=O)c3ccnc(N(C)C)c3)CC2)cs1,110.9
7,CCn1c(C)cc(C(=O)NCc2cccc(S(=O)(=O)NC)c2)c1C,-0.4884
8,Cn1cc(S(=O)(=O)N2CCCC(Cn3cncn3)C2)cn1 (stereo not given),7.015
9,Cc1c(CNC(=O)C2CCCCCN2C)oc2ccccc12 (stereo not given),0.5854
10,CC(C)C(=O)N1CCC(C)(c2cc(O)[nH]n2)CC1,136.2
11,CCN1CCc2[nH]cnc2C12CCN(c1ccc(Cl)c(C(=O)O)n1)CC2,-7.204
12,O=C(NCCCOC1CCOC1)NC(C1CC1)C1CC1 (stereo not given),-5.056
13,COc1ccc(F)c(CN2CCCC(O)(CNC3CCCCC3)C2=O)c1 (stereo not given),-6.817
14,CN1CCN(Cc2cccnc2)C2(CCN(c3ncc(F)cn3)C2)C1=O.O=C(O)C(F)(F)F.O=C(O)C(F)(F)F (stereo not given),-9.065
15,CCc1cc(N2CCCC(c3noc(CC)n3)C2)ncn1 (stereo not given),-9.129
16,COCCNC(=O)Nc1ccc(CN2CCOC2=O)cc1,-11.28
17,Cc1nc(NC(=O)C(C)N2CCN(c3cnccn3)CC2)sc1C (stereo not given),1.711
18,COCCn1cnc2ccc(NC(=O)CCCn3cccn3)cc2c1=O,181
19,CC(C)Cc1cc(C(=O)N2CCC(Oc3cccnc3)CC2)n(C)n1,-0.7222
20,COc1ncccc1CN1CCN(c2noc(C(C)C)n2)CC1,-8.091
21,Cc1noc(-c2ccc(N3CCCC(C(N)=O)C3)nc2)n1 (stereo not given),-1.352
22,OC1(CN2CCCCC2)CCN(c2ccc(C(F)(F)F)cn2)C1 (stereo not given),107.5
